# The full list was thinned out, with hits kept by preference.
# TbREL1 inh – TbREL1 inhibition, primary screen; P86926; TbREL1 RNA ligation, FRET fluorescence; inhibition, % at 9.66 µM; 89,000 compounds, 0.49% hits;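 active means inhibition above the mean inhibition across all screened compounds plus 3 SD, cut at about 11% in these data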;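 further: 0% = plate median of test wells and 100% = NSC42067 control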
# Target sequence (P86926 whole entry, looked up): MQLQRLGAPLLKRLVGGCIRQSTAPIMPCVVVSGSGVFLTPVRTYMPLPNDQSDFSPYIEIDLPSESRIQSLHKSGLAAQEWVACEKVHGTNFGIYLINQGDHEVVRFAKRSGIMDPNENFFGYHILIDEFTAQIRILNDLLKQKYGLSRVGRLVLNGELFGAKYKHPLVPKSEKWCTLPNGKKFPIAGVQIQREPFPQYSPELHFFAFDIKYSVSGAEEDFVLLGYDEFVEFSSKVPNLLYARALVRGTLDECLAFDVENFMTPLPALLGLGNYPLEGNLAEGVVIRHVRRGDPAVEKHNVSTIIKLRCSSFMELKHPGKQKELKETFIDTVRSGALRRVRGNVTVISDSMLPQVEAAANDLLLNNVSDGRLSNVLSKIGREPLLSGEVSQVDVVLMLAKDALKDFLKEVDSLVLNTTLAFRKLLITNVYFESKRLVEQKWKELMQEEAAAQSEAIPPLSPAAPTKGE
# TbREL1 confirm – TbREL1 inhibition, confirmation. shares compounds with TbREL1 inh. TbREL1 RNA ligation, FRET fluorescence. inhibition, % at 9.66 µM. 390 compounds, 37% hits. AID 1117282;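 active means mean inhibition across replicates above a set limit taken from the earlier primary screen, cut at about 11% in these data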;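 further: 0% = REL1 with substrate and DMSO and 100% = REL1 plus control inhibitor NSC42067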
# * = called active by the depositor.
SMILES,TbREL1 inh,others
O=C(NC1CCCC1)C1CCN(S(=O)(=O)c2cccc3cccnc23)CC1,-1,
O=Cc1cn(-c2ccccc2)nc1-c1cc2ccccc2oc1=O,6,
Cc1cc(Cl)c(OCCN2C(=O)NC(C)(C)C2=O)c(Br)c1,-1,
O=C(NC1CCCCC1)c1ccc([N+](=O)[O-])cc1,1,
Cc1cccc(C(=O)Nc2nc3ncccn3c2-c2ccc(C(F)(F)F)cc2)c1,3,
CN1CCC(N[C@@H](Cc2ccccc2)C(=O)NCC(c2ccccc2)c2ccccc2)(C(=O)NC2CCCCC2)CC1,13*,TbREL1 confirm=14*
CCOc1ccc(-n2c(SCC(=O)c3ccc4ccccc4c3)nnc2-c2ccco2)cc1,-1,
COC(=O)C1=C(C)N(Cc2ccccc2)C(=NCCc2c[nH]c3ccccc23)N[C@H]1c1cccc(F)c1,4,
CCOc1cc(NC(=O)C2CCCO2)c(OCC)cc1NC(=O)C1CC1 (centres undefined),0,
COc1cc(NC(=O)c2csc(N)n2)cc(C(=O)Nc2cccc(C(F)(F)F)c2)c1,-2,
COC(=O)C1=C(C)N(Cc2ccccc2C(F)(F)F)C(=NCc2ccc(C(F)(F)F)cc2)NC1c1ccc(Cl)cc1 (centres undefined),12*,TbREL1 confirm=18*
O=C(COC(=O)Cc1ccc(Br)cc1)NC1CC1,-1,
O=C(Nc1ccc(Cl)cc1)C1CCCN1S(=O)(=O)c1cccnc1 (centres undefined),-2,
CC(=O)c1cc(-c2ccc(Cl)c(Cl)c2)c(=O)n2c1CCC2,4,
O=C(CSc1nnc(Cn2c(=O)sc3ccccc32)n1-c1ccccc1)N1CCCC1,1,
COCCN(C(=O)/C=C/c1ccccc1)c1nnc(-c2cccnc2)s1,12*,TbREL1 confirm=-3
COc1ccccc1CNC(=O)COC(=O)CC1CC2CCC1C2 (centres undefined),5,
O=c1[nH]c2ccc(NC(=S)Nc3ccc(F)cc3)cc2[nH]1,2,
CCN(CC)CCCNC(=O)c1oc(=O)c2ccccc2c1-c1ccc(C)cc1,2,
COC(=O)C1=C(C)N(Cc2ccc(F)cc2)C(=S)NC1c1ccc(Cl)cc1 (centres undefined),-1,
CCOC(=O)[C@]12CCCC=C1N(CCCOC)C(=O)[C@@H]2CC(=O)NCCc1ccccc1OC,-5,
Cc1nc2ccc(NC(=O)c3cc(F)cc(F)c3)cc2c(=O)[nH]1,3,
COP(=O)(CC(=O)C(Cc1ccccc1)NC(=O)OC(C)(C)C)OC (centres undefined),0,
CCCC(=O)Nc1nnc(SCC)s1,3,
O=c1cc2oc3cc(O)c(O)cc3c(-c3ccccc3[N+](=O)[O-])c-2cc1O,21*,TbREL1 confirm=26*
SMILES,TbREL1 inh,others
Nc1nc(Nc2cccc(Cl)c2)nc(NCCO)c1[N+](=O)[O-],6,
CC(C)(C)Cc1c(C2CCCCC2)nc2ccc(Cl)cn12,5,
CC(C)(C)c1ccc(C(=O)Nc2ccc(Cl)cc2)cc1,2,
COc1ccc(C(=O)c2c(C(F)(F)F)oc3c2C(=O)c2ccccc2C3=O)cc1OC,4,
O=C(C1CCCN(S(=O)(=O)c2cc(Cl)ccc2Cl)C1)N1CCCCCC1 (centres undefined),-1,
CCCCCC[N+](C)(C)CC/C=C1/c2ccccc2Sc2ccc(Cl)cc21,14*,TbREL1 confirm=14*
Cc1ccccc1NC(=S)N(CCN(C)C)C(C)c1ccccn1 (centres undefined),14*,TbREL1 confirm=3
CCCCCn1c(C)c(CC(=O)Nc2ccc(Oc3cccnc3)c(C)c2)c2ccccc21,0,
CCOC(=O)N[C@@H](Cc1cccnc1)C(=O)N1CCC[C@H]1C(=O)NCCc1ccccc1Cl,7,
OC(c1ccc(F)c(F)c1)c1ncc(-c2ccc(F)cc2)[nH]1 (centres undefined),-2,
Cc1cn(CC(=O)N[C@H](C)c2cccc3ccccc23)c(=O)[nH]c1=O,-1,
CCN1C(=NCc2ccc(OC)cc2)N[C@@H](c2ccccc2)[C@H](C(=O)OC)[C@H]1C,-2,
CC(C)C[C@H](NC1(C(=O)NC2CCCCC2)CCC1)C(=O)NCC(c1ccccc1)c1ccccc1,-1,
O=C(CN(CCc1ccccc1)S(=O)(=O)c1ccc(Cl)s1)N1CCOCC1,-1,
CCN(c1ccccc1)S(=O)(=O)c1ccc(C(=O)N(CCCN(C)C)c2nc3c(C)cccc3s2)cc1,13*,TbREL1 confirm=11*
CC(=O)c1ccc2c(c1)C1C=CCC1C(c1ccc(S(=O)(=O)N3CCOCC3)cc1)N2 (centres undefined),-2,
Cc1c(Cl)cccc1N=C1NC(=O)CS1,2,
CCOC(=O)[C@]12CCCC=C1N(CCCOC)C(=O)[C@@H]2CC(=O)NCc1ccccc1,-2,
CCCCN1C(Nc2ccccc2)=NC[C@@H]1Cc1ccccc1,2,
COc1ccc(OCCN2CCN(S(=O)(=O)c3ccccc3C#N)CC2)cc1,7,
COc1cc2c(cc1OC)C(c1ccc(Cl)cc1)=NCC2,2,
O=C(Cc1ccccc1)NC1CCCc2c1cnn2-c1ccc(F)cc1F (centres undefined),11*,TbREL1 confirm=2
COc1ccc(NS(=O)(=O)c2ccc3c(c2)[C@H]2C=CC[C@H]2[C@@H](c2ccc(C(=O)O)cc2)N3)cc1,15*,TbREL1 confirm=17*
O=C(CNS(=O)(=O)c1ccc(Cl)s1)N1CCN(c2ccccn2)CC1,1,

# Source: PubChem (The Scripps Research Institute Molecular Screening Center)
